Pf apPOL inh – Pf-apPOL DNA polymerase inhibition; Recombinant Pf-apPOL, molecular beacon fluorescence, 1.5 h; inhibition, % at 10 µM; hit rate 0.25% among 210,000; AID 1794808
mHTT CaM bind – disrupts binding of mutant huntingtin to calmodulin; P42858; AlphaScreen His-mHTT/GST-CaM binding, luminescence; inhibition, % at 15 µM; hit rate 3.6% among 190,000; AID 1671202;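 note: 0% = both proteins with DMSO and 100% = one protein alone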
* = called active by the depositor; . = no result shown; + = active, no number. Compounds with a hit are over-represented: about 3.6% of the library has one in this group of screens. Cut-off read from the data, not from the text of the source: active = inhibition above about 50%; inactive = the rest.

SMILES	Pf apPOL inh	mHTT CaM bind
Cc1nnc(NS(=O)(=O)Cc2ccccc2)s1	55.6*	1.1
Cc1ccccc1C(=O)NCCSc1c(C)[nH]c2ccccc12	3.2	11.0
O=C(Nc1ccccc1F)O[C@H]1CCC12CCC(c1ccccc1)CC2 (stereo partly drawn)	-3.7	-87.5
CC1=CC(=O)C(C(C)C)=C/C1=N\OC(=O)c1cccs1	6.6	+
CCCC(=O)N1CCCC(c2ccnc(-c3ccc(F)cc3)n2)C1 (stereo not drawn)	-5.5	1.8
N#Cc1c(N2CCOCC2)nsc1-c1ccccc1Cl	-7.7	.
O=C(CC1CCN(C(=O)C2CCCCC2)CC1)NCCCN1CCCCCC1	3.6	20.8
Cc1ccnc(N2CCC(C(=O)NC3CCCCC3)CC2)n1	-0.8	-1.2
OC(COCC12CC3CC(CC(C3)C1)C2)CN1CCN(c2ccccc2F)CC1 (stereo not drawn)	-4.1	32.6
COc1cccc(CN2CCc3nc(N4CCC(C)CC4)ncc3C2)c1OC	-2.9	22.8
CCn1c(=N)c(C(=O)NCc2ccco2)cc2c(=O)n3ccccc3nc21	-1.0	0.0
CC(Oc1cc2oc(=O)cc(-c3ccccc3)c2cc1Cl)C(=O)O (stereo not drawn)	-1.1	100.0*
Cc1ccc(NC(=O)c2cccc(S(=O)(=O)Nc3cccc(C(=O)O)c3)c2)cc1	-7.3	-2.7
Cc1cc(NC(=O)C2CCCN(c3nnc4cccc(C)n34)C2)ccc1F (stereo not drawn)	-2.0	35.5
Cn1cc(C2=CCN(C(=O)NCc3cccc(F)c3)CC2)c2cccnc21	-5.3	50.1*
CCCN1C(=O)C(=O)c2cc(Br)ccc21	-68.3	25.0
COc1cc(-c2c(CCO)sc3ccccc23)cc(OC)c1OC	-13.4	97.0*
COc1cc(C=C2SC(=S)N(CCCCC(C(=O)O)N3C(=O)C(=Cc4ccc(O)c(OC)c4)SC3=S)C2=O)ccc1O (stereo not drawn)	61.7*	49.2
COc1ccc(NS(=O)(=O)c2ccc(NS(C)(=O)=O)cc2)cc1	55.2*	2.4
NC(=O)c1ccc(N=c2oc3c(Cl)cc(Cl)cc3cc2C(N)=O)cc1	-5.8	1.0
Cc1cc(C)c(O)c(N=Cc2cccc([N+](=O)[O-])c2O)c1	-0.6	26.0
O=C(c1cccc(F)c1)N1CCCC(c2ccnc(-c3ccc(F)cc3)n2)C1 (stereo not drawn)	-5.3	53.6*
Fc1ccccc1CN1CCc2nc(N3CCN(c4ncccn4)CC3)ncc2C1	-1.4	100.0*
CC(C)NC(=O)c1ccc(OCC2CCN(C(=O)CC(C)(C)C)CC2)cc1	-4.6	4.9
CC(C)c1ccc(NC(=O)C2CCN(c3cncnc3N3CCOCC3)CC2)cc1	-4.2	30.9
SMILES	Pf apPOL inh	mHTT CaM bind
O=C(c1ccccc1[N+](=O)[O-])N1CCN(S(=O)(=O)c2ccc(F)cc2)CC1	-12.7	0.7
COc1ccc(-c2ccc(CN3C(C(C)C)C(=O)N(Cc4cn(CCC5OCCO5)nn4)CCS3(=O)=O)cc2)cn1 (stereo not drawn)	4.1	45.0
COc1cccc(C(=O)Nc2c3c(nn2-c2ccc(C)cc2C)CSC3)c1OC	-2.7	50.0*
COc1ccccc1N1CCN(C(=O)C2CN(C(=O)c3ccc(F)c(F)c3)C2)CC1	-9.3	-1.2
COc1ccc(C(NC(C)=O)c2ccc3cccnc3c2O)cc1OC (stereo not drawn)	-24.2	100.0*
O=C(Nc1ccc(O)cc1)c1ccccc1F	-4.0	-2.9
O=C(Nc1ccc(O)c2c(=O)cc(-c3ccccc3Cl)oc12)c1ccc(Cl)cc1Cl	0.6	-3.2
CCN(CC)Cc1cc(Cl)c2cccnc2c1O	0.0	100.0*
O=C(Cn1c2c(c(-c3ccccc3Cl)cc1=O)CCC2)NCc1ccc(F)cc1	1.1	8.7
CCCCC(=O)NC(c1ccco1)c1cc([N+](=O)[O-])c2cccnc2c1O (stereo not drawn)	-0.4	100.0*
CCN1CCN(C(=O)C2CC(=O)N(Cc3cccc(Br)c3)C2)CC1 (stereo not drawn)	2.4	-4.5
CC1(C)C2CCC1(C)C(OCC(O)CN1CCN(c3cccc(Cl)c3)CC1)C2 (stereo not drawn)	-6.4	99.0*
NNc1ncc(Cl)cc1Cl	-30.5	99.8*
C=CCOc1ccc(/C=C(\C#N)c2ccccc2)cc1Br	-4.7	-171.1
COc1ccc(CN2CCc3nc(Nc4ccccc4F)ncc3C2)c(OC)c1OC	-3.2	11.4
CC1CCCCC1N1CC(=O)N(Cc2ccco2)C(c2ccc(Cl)cc2)C1=O (stereo not drawn)	-9.8	12.0
Clc1ccc(C2CC(c3ccc(Br)cc3)Nc3ncnn32)cc1 (stereo not drawn)	-5.8	59.0*
Cc1nc2cc(C(=O)O)ccc2n1-c1ccc(F)c(F)c1	-0.5	-2.0
CC(=O)N1/C(=C/c2ccc(N(C)C)cc2)C(=O)c2ccccc21	-1.2	84.0*
CCCOc1ccc(C(=O)Nc2ccc(N3CCCC3)cc2)cc1	-5.7	2.6
Cc1ccc(S(=O)(=O)n2c(=O)oc3cc(Br)ccc32)cc1	-2.0	7.0
CCN(CC)c1ccc2cc(-c3nnc(NCc4ccco4)s3)c(=O)oc2c1	-1.8	-17.0
c1ccc(CN2CC(c3nc(-c4ncccn4)no3)C2)nc1	-12.1	29.0
CNCC(=O)N1CCC(CCOC)CC1	0.6	-2.2
